MITF TRPM1 inh: inhibitors of MITF-dependent TRPM1 promoter reporter, primary screen, cell-based, SK-MEL-5, single point, luciferase; SK-MEL-5 TRPM1 promoter luciferase, 24 h; inhibition, % at 12.5 µM; 0.83% of 330,000 active;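 active = mean inhibition across replicates of 60% or more, whatever share of single replicates reaches that level; inconclusive = some that reach 60%, reason not given; inactive = mean inhibition across replicates below 60%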
EBV LMP1 NFkB: EBV LMP1-driven NF-kappaB luciferase reporter inhibitors, primary screen, cell-based, luminescence, single point | LMP1-induced NF-kappaB luciferase reporter cells | inhibition, % at 12.5 µM | AID 504558, 2011 | 0.69% of 350,000 active; in the data active = inhibition above about 41%; inconclusive = no clear call, values can overlap the other calls;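 note: 0% = neutral control wells and 100% = reference inhibitor control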
EWS-Fli inh: EWS/Fli-driven NR0B1 reporter inhibitors, primary screen, A673 cells, NR0B1 luciferase, luminescence, MLPCN library; viability-normalised; inhibition, % at 12.6 µM; 0.67% of 350,000 active; AID 651661, 2012;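 active = mean inhibition of at least 50% after viability correction, with every replicate also passing that limit; inconclusive = mean reaches 50% but only one of two replicates passes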;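 note: firefly luciferase signal divided by Alamar Blue viability fluorescence both relative to DMSO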
Shn3 3UTR inh: reduction of Shn3 3'UTR firefly luciferase signal, primary screen, Schnurri-3 inhibitor project, cell-based, Clone20 osteoblasts, set 2. AID 588674, 2011. inhibition, % at 12.5 µM. 0.52% of 360,000 active. Clone20 osteoblast Shn3 3'UTR firefly luciferase, 24 h;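 active = mean inhibition of at least 75% with every replicate also reaching 75%; inconclusive = mean inhibition at least 75% but some replicate below; inactive = mean inhibition below 75%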;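 note: 0% = median of neutral control wells and 100% = pilot-screen positive control compound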
PAX8 reporter: inhibitors of PAX8-driven TPO luciferase reporter, primary screen, RMG-I cells, single concentration; SteadyGlo, 24 h; inhibition, % at 12.6 µM; 1.2% of 360,000 active; AID 652154, 2013;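 active = mean replicate inhibition at least 60% with every replicate also reaching 60%; inconclusive = only one of the two criteria is met; inactive = mean below 60% and not all replicates reaching 60%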;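 note: luciferase light reporting Pax8 driven TPO promoter activity; plate controls were median of neutral control wells for no effect and mitoxantrone controls for full effect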
LGR2 antag: inhibitors of bursicon-induced LGR2 CRE-luciferase signal, primary screen, cell-based, HEK293, CRE-luciferase reporter, bursicon stimulation. Drosophila bursicon receptor LGR2 (rickets). bursicon-stimulated, 4 h. inhibition, % at 9.99 µM. 0.35% of 380,000 active. AID 720647, 2013;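 active = drop in luminescence signal, shown as inhibition above about 50% in the replicate tests, limit read from the data, passing the limit was not always enough; inconclusive = probably only some replicates passing the limit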;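 note: agonist challenge used bursicon conditioned medium at about half maximal strength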
Active calls of the source: *. An excerpt weighted towards active compounds, which were near 2.2% of everything screened.

Results for O=C(NC1CCCCC1)N1CCN(c2ccc([N+](=O)[O-])cc2)CC1 ?
MITF TRPM1 inh: 15; EBV LMP1 NFkB: 75*; Shn3 3UTR inh: 60; PAX8 reporter: 18; LGR2 antag: -20

What do the screens show for `Cc1ccc(S(=O)(=O)Nc2ccc3c(c2)C(=O)N([C@H](C)CO)C[C@@H](C)[C@@H](CN(C)S(=O)(=O)c2ccc(F)cc2)OCCCC[C@H](C)O3)cc1`?
EWS-Fli inh: 1; PAX8 reporter: 2; LGR2 antag: 12

Results for O=C(C[C@H]1CC[C@@H]2[C@H](COC[C@H](O)CN2C(=O)Cc2ccccc2)O1)NC1CCC1 ?
EWS-Fli inh: -9; PAX8 reporter: -37; LGR2 antag: -3

How did COc1ccc(C=C2CS(=O)(=O)CC(=Cc3ccc(OC)cc3)C2=O)cc1 do in these assays?
EBV LMP1 NFkB: 91*; EWS-Fli inh: 60*; Shn3 3UTR inh: 71; PAX8 reporter: 77*; LGR2 antag: active

Results for C[C@@H]1CCCCO[C@H](CN(C)S(=O)(=O)c2ccccc2)[C@H](C)CN([C@H](C)CO)C(=O)c2cc(NS(=O)(=O)c3ccc(Cl)cc3)ccc2O1 ?
EWS-Fli inh: -1; PAX8 reporter: 46; LGR2 antag: -1

How did CN1CCN(Cc2c(O)ccc3occ(C(=O)c4ccccc4)c23)CC1 do in these assays?
MITF TRPM1 inh: 15; EBV LMP1 NFkB: -1; Shn3 3UTR inh: -10; PAX8 reporter: 17

Results for O=C(c1ccccc1)c1cc([N+](=O)[O-])ccc1N1CCOCC1 ?
MITF TRPM1 inh: 13; EBV LMP1 NFkB: 11; Shn3 3UTR inh: -2; PAX8 reporter: 43; LGR2 antag: 20

How did O=C(c1ccccc1F)N1CC2(C1)[C@H](c1ccccc1)[C@@H](CO)N2CC1CC1 do in these assays?
EWS-Fli inh: 5; PAX8 reporter: -11; LGR2 antag: -7

What do the screens show for `CN1CCN(C(=O)C[C@@H]2C[C@@H]3c4cc(NC(=O)NC5CCCCC5)ccc4O[C@@H]3[C@@H](CO)O2)CC1`?
EWS-Fli inh: -2; PAX8 reporter: -9; LGR2 antag: -5

How did Cc1ccc(C(=O)Nc2ccc3c(c2)OCCO3)c(C)c1 do in these assays?
MITF TRPM1 inh: 66*; EBV LMP1 NFkB: 58*; EWS-Fli inh: 79*; Shn3 3UTR inh: 57; PAX8 reporter: 68*; LGR2 antag: 93*

How did O=c1c2ccccc2c(C=Nc2ccccc2O)c(O)n1-c1nccs1 do in these assays?
MITF TRPM1 inh: 1; EBV LMP1 NFkB: -1; EWS-Fli inh: 6; Shn3 3UTR inh: 87*; PAX8 reporter: -1; LGR2 antag: 8

What do the screens show for `CCN1CCN(C2=C(NS(=O)(=O)c3ccc(Br)cc3)C(=O)c3ccccc3C2=O)CC1`?
MITF TRPM1 inh: 90*; EBV LMP1 NFkB: 7; EWS-Fli inh: -9; Shn3 3UTR inh: -28; PAX8 reporter: -3; LGR2 antag: -9

How did O=[N+]([O-])c1cc(S(=O)(=O)N2CCCC2)ccc1O do in these assays?
MITF TRPM1 inh: 7; EBV LMP1 NFkB: -3; Shn3 3UTR inh: 17; PAX8 reporter: -2; LGR2 antag: -2

What do the screens show for `COc1ccc(CN=C(Nc2ccccc2)SC2CC(=O)NC2=O)cc1` (configuration not stated)?
MITF TRPM1 inh: -9; EBV LMP1 NFkB: -4; EWS-Fli inh: 2; Shn3 3UTR inh: -3; PAX8 reporter: 5; LGR2 antag: -6

How did CC(Cl)=CCn1c(NCCc2ccccc2)nc2c1c(=O)n(C)c(=O)n2C do in these assays?
EWS-Fli inh: 10; Shn3 3UTR inh: 92*; PAX8 reporter: 0; LGR2 antag: 16

Results for CCCn1c(C)cc(C(=O)COc2ccc(C)nc2[N+](=O)[O-])c1C ?
MITF TRPM1 inh: -2; EBV LMP1 NFkB: 12; EWS-Fli inh: 1; Shn3 3UTR inh: 27; PAX8 reporter: -12

Results for Cc1ccc(CN2C(=O)CCC2C(=O)NCCCN2CCC(C)CC2)cc1 (configuration not stated) ?
MITF TRPM1 inh: -6; EBV LMP1 NFkB: 50*; Shn3 3UTR inh: -66

Results for Brc1ccc(-c2csc(N3CCCCCC3)n2)cc1 ?
MITF TRPM1 inh: -33; EBV LMP1 NFkB: 46*; EWS-Fli inh: -27; Shn3 3UTR inh: -4; PAX8 reporter: -41; LGR2 antag: -39

Results for CCCc1cn(CC[C@@H]2CC[C@@H](NS(=O)(=O)c3ccc(-c4ccccc4)cc3)[C@H](CO)O2)nn1 ?
EWS-Fli inh: 4; PAX8 reporter: 10; LGR2 antag: -1

What do the screens show for `C[C@@H]1CN([C@H](C)CO)C(=O)c2cc(NC(=O)Nc3ccc(C(F)(F)F)cc3)ccc2O[C@@H](C)CCCCO[C@H]1CN(C)S(=O)(=O)c1ccc(Cl)cc1`?
EWS-Fli inh: -10; PAX8 reporter: 88*; LGR2 antag: 18

What do the screens show for `CC(NNC(=S)N1CCN(c2ccccn2)CC1)c1nccc2ccccc12` (configuration not stated)?
MITF TRPM1 inh: 86*; EBV LMP1 NFkB: 72*; EWS-Fli inh: 26; Shn3 3UTR inh: 93*; PAX8 reporter: 72*; LGR2 antag: -7

How did C[C@H](CO)N1C[C@H](C)[C@H](CN(C)S(=O)(=O)c2ccc(F)cc2)Oc2c(NC(=O)NC3CCCCC3)cccc2C1=O do in these assays?
EWS-Fli inh: 15; PAX8 reporter: 62*

How did Cc1cc(C)c(S(=O)(=O)ON2C(=O)c3ccccc3C2=O)cc1C do in these assays?
MITF TRPM1 inh: 31; EBV LMP1 NFkB: -18; Shn3 3UTR inh: 70; LGR2 antag: -2

Results for Cc1ccc(S(=O)(=O)Nc2ccc3c(c2)C(=O)N([C@H](C)CO)C[C@@H](C)[C@@H](CN(C)CC2CCCCC2)OCCCC[C@@H](C)O3)cc1 ?
EWS-Fli inh: 30; PAX8 reporter: 88*; LGR2 antag: 2

Results for CCc1ccc2oc(-c3ccc(OC)cc3)cc(=Nc3c(C)n(C)n(-c4ccccc4)c3=O)c2c1 ?
MITF TRPM1 inh: -70; EBV LMP1 NFkB: -48; EWS-Fli inh: 44; Shn3 3UTR inh: -2; PAX8 reporter: -2; LGR2 antag: 83*

What do the screens show for `CC1=NOC(=O)/C1=C\c1ccc(-c2ccc(Br)cc2C(=O)O)o1`?
MITF TRPM1 inh: -7; EBV LMP1 NFkB: -4; EWS-Fli inh: -2; Shn3 3UTR inh: -38; PAX8 reporter: -11; LGR2 antag: 18

What do the screens show for `NCCCn1c(C(=O)c2cc(Cl)c(N)c(Cl)c2)c2ccc(C(F)(F)F)cc2[n+]1[O-]`?
MITF TRPM1 inh: 18; EBV LMP1 NFkB: -6; EWS-Fli inh: 23; Shn3 3UTR inh: -22; PAX8 reporter: 22; LGR2 antag: 6
